We go through 17 compounds from PubChem BioAssay.

Experiment [1] relates to XIP peptide (Xip251-270) binding. Nature of the experiment: XIP fragment 251-270 binding compounds – biochemical, small-molecule microarray, fluorescence 635/667 nm, 0.1 µg/mL protein, primary screen (AID 1182). The conditions noted are these: fluorescent protein binding, 635 nm, higher = more signal, called active from +8 up or from −8 down.
The test system of a further experiment is XIP peptide (Xip251-270). Nature of the experiment: compounds binding XIP fragment 251-270 – biochemical, small-molecule microarray, fluorescence 635/667 nm, 0.5 µg/mL protein, primary screen (AID 1183). The settings on record: fluorescence 635 nm, higher = more signal.
Experiment [2] in a line: blood-stage malaria parasite viability loss – strain 3D7, DAPI fluorescence, 100 nL, primary screen (AID 1184).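 Further: parasites grown inside human red blood cells in medium with human serum.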 The settings on record: P. falciparum 3D7 growth, 3 d, higher = more signal.
The target of experiment [3] is Homeobox protein Hox-A13 (Mus musculus) (UniProt Q62424). The experiment can be described thus: disruptors of Hoxa13 oligonucleotide interaction – biochemical, fluorescence polarization, labeled oligonucleotide, primary screen (AID 1185). The conditions noted are these: Hoxa13:DNA binding, 15 min, higher = more signal, called active from +8 up or from −8 down. A general note: In fluorescence polarisation assays a small probe gives low polarisation when free and higher when bound to something large.
Sequence of Homeobox protein Hox-A13 (Mus musculus) (Q62424 whole entry, looked up): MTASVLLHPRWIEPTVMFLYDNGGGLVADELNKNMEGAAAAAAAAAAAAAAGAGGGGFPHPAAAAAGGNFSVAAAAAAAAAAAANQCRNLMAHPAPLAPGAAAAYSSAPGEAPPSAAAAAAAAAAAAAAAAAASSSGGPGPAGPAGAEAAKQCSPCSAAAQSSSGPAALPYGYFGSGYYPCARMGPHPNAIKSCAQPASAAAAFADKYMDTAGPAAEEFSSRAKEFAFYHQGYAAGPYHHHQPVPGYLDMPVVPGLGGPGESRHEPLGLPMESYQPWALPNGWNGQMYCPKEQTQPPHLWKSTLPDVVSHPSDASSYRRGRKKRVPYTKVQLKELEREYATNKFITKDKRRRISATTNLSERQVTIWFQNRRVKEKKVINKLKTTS

Experiment [4] is described as follows: blockers of DNA damage checkpoint Chk1 activation – imaging, HeLa, hydroxyurea, phospho-Chk1 antibody, percent positive cells, primary screen (AID 1186). The conditions noted are these: hydroxyurea-induced phospho-Chk1 immunofluorescence imaging, higher = more signal.
Experiment [5] can be described thus: blockers of DNA damage checkpoint Chk1 activation – imaging, HeLa, hydroxyurea, phospho-Chk1 nuclear intensity, primary screen (AID 1187). The conditions noted are these: hydroxyurea-induced phospho-Chk1 immunofluorescence imaging, higher = more signal.

Activity calls are given as the source filed them. Unless noted, how the calls were made is not given here.

With `CC1CC/C=C\[C@H]2OC34C=CCN(CCN5CCOCC5)C(=O)[C@H]3N(CCCCCCO)C(=O)[C@@H]4C2C(=O)O1` (some centres not stated), the composite z-score in experiment [1] was 0.135 (inactive); in the experiment on XIP peptide (Xip251-270), 0.935. The z-score in experiment [2] was 1.04; in experiment [3] it was -5.39 (inactive); in experiment [4] it was -0.453 (inactive); in experiment [5] it was 0.519 (inactive).

As to `NC(=O)NCC#Cc1ccc2c(c1)[C@]1(C(=O)N2)[C@H](C(=O)Nc2nc3ccccc3s2)[C@H]2C(=O)O[C@H](c3ccccc3)[C@H](c3ccccc3)N2[C@@H]1c1ccc(OCCO)cc1`, the composite z-score in experiment [1] is -0.165 (inactive); with XIP peptide (Xip251-270), -0.913. The z-score in experiment [2] is -0.245; in experiment [3], 0.217 (inactive); in experiment [4], 0.287 (inactive); in experiment [5], 0.68 (inactive).

Take `CCN(CC)c1ccc(N2CC=CC34O[C@@H]5C=CCOC(=O)[C@@H]5[C@H]3C(=O)N(CCCO)[C@@H]4C2=O)cc1` (some centres not stated): the composite z-score was 0.309 (inactive) in experiment [1] and 0.306 with XIP peptide (Xip251-270). For the same compound, the z-score in experiment [2] is -1.55; in experiment [3], -4.02 (inactive); in experiment [4], -0.232 (inactive); in experiment [5], -0.569 (inactive).

As to `CC[C@H](C)C(=O)O[C@H]1CC[C@]2(C)C3=C(CCC2C1(C)C)[C@]1(C)CC[C@H]([C@H](C)CCCC(C)C)[C@@]1(C)CC3` (some centres not stated), the composite z-score was 0.146 (inactive) in experiment [1] and -0.273 with XIP peptide (Xip251-270). In addition, the z-score in experiment [2] is 0.231; in experiment [3], -1.34 (inactive); in experiment [4], -0.719 (inactive); in experiment [5], -0.829 (inactive).

For `NCCCC[C@@H]1NC(=O)[C@H]2C[C@@H](C(=O)O)[C@@H](c3cccc(OCCO)c3)N2C1=O`, the composite z-score in experiment [1] was 0.505 (inactive); in the experiment with XIP peptide (Xip251-270), 0.86. Also, the z-score in experiment [2] was -0.0736; in experiment [3], 6.28 (inactive); in experiment [4] it was 0.0547 (inactive); in experiment [5], -0.62 (inactive).

Turning to `CC(C)(C)OC(=O)CC[C@]1(C(=O)N2CCOCC2)N=C(c2ccc(OCCCO)cc2)O[C@H]1c1ccccc1CN=[N+]=[N-]`, the results for the composite z-score (in experiment [1]; in the experiment with XIP peptide (Xip251-270)) were 0.518 (inactive) and 0.792, respectively. Besides, the z-score in experiment [2] is -1.79; in experiment [3], -6.05 (inactive); in experiment [4], -0.0845 (inactive); in experiment [5] it was -0.314 (inactive).

On to `COC(=O)[C@@]1(Cc2ccc(OC)cc2)[C@H]2c3cc(C(=O)N(C)C)n(Cc4ccsc4Br)c3C[C@H]2CN1C(=O)c1ccccc1`, for which the composite z-score in experiment [1] was 0.197 (inactive); in the experiment on XIP peptide (Xip251-270), 0.793. Further, the z-score in experiment [2] is -1.02; in experiment [3] it was -1.15 (inactive); in experiment [4] it was 0.0352 (inactive); in experiment [5] it was 0.984 (inactive).

Regarding `COc1ccc(NC(=O)O[C@H]2[C@H](OC(=O)Nc3ccc4c(c3)OCO4)[C@H](OC(=O)Nc3ccc4c(c3)OCO4)[C@@H](OC)O[C@@H]2CO)cc1`, the composite z-score in experiment [1] was 1.04 (inactive); in the experiment on XIP peptide (Xip251-270), 0.866. In addition, the z-score in experiment [2] was -2.24; in experiment [3], -4.94 (inactive); in experiment [4] it was -0.246 (inactive); in experiment [5], 0.267 (inactive).

For the compound `COC(=O)C1(CC(C)C)C=C2C(=C(C(C)C)C(=O)C2C)CN1` (configuration not stated), the composite z-score was -0.418 (inactive) in experiment [1] and 0.172 with XIP peptide (Xip251-270). Moreover, the z-score was 1.24 in experiment [2], -6.06 (inactive) in experiment [3], 0.677 (inactive) in experiment [4] and 0.675 (inactive) in experiment [5].

Consider `COc1ccc(C#Cc2ccc3c(c2)[C@]2(C(=O)N3)[C@H](c3ccc(OCCO)cc3)N3[C@H](c4ccccc4)[C@H](c4ccccc4)OC(=O)[C@H]3[C@@H]2C(=O)O)cc1`, for which the composite z-score in experiment [1] was -0.436 (inactive); in the experiment with XIP peptide (Xip251-270), 0.327. In addition, the z-score was -1.31 in experiment [2], -5.36 (inactive) in experiment [3], 0.36 (inactive) in experiment [4] and 0.273 (inactive) in experiment [5].

As to `CC(C)CNC(=O)[C@@H]1c2ccccc2C(=O)N(CC23CC4CC(CC(C4)C2)C3)[C@H]1c1ccc(CO)cc1`, the composite z-score in experiment [1] was 0.41 (inactive); in the experiment on XIP peptide (Xip251-270), 0.613. For the same compound, the z-score was -2.11 in experiment [2], -3.84 (inactive) in experiment [3], -0.282 (inactive) in experiment [4] and -0.0264 (inactive) in experiment [5].

For the compound `COc1ccc(C#Cc2ccc3c(c2)[C@]2(C(=O)N3)[C@H](C(=O)Nc3nc4ccccc4s3)[C@H]3C(=O)O[C@H](c4ccccc4)[C@H](c4ccccc4)N3[C@@H]2c2ccc(OCCO)cc2)cc1`, the figures for the composite z-score (in experiment [1]; in the experiment with XIP peptide (Xip251-270)) were -0.509 (inactive) and 0.782, respectively. Also, the z-score in experiment [2] was -0.668; in experiment [3], 1.71 (inactive); in experiment [4] it was 0.218 (inactive); in experiment [5], -0.0348 (inactive).

As to `CN1C(=O)[C@]2(CCC(=O)OC(C)(C)C)N=C(c3ccc(OCCCO)cc3)O[C@@H]2c2ccccc21`, the composite z-score in experiment [1] is 0.0974 (inactive); in the experiment with XIP peptide (Xip251-270) it was 0.654. Moreover, the z-score in experiment [2] was -1.56; in experiment [3] it was -5.26 (inactive); in experiment [4], -0.0356 (inactive); in experiment [5], 0.25 (inactive).

`C=CC(CO)NC(=O)OCC1c2ccccc2-c2ccccc21` (configuration not stated): the composite z-score is 1.62 (inactive) in experiment [1] and 0.162 with XIP peptide (Xip251-270). For the same compound, the z-score was 1.42 in experiment [2], 0.0393 (inactive) in experiment [3], 0.145 (inactive) in experiment [4] and 0.42 (inactive) in experiment [5].

On to `CC(=O)NCCCC[C@@H]1NC(=O)[C@@H]2C[C@H](C(=O)NCCCCCC[N+](C)(C)C)[C@H](c3ccc(O)cc3)N2C1=O`, for which the figures for the composite z-score (in experiment [1]; with XIP peptide (Xip251-270)) were 0.0817 (inactive) and 0.846, respectively. In addition, the z-score in experiment [2] was 1.12; in experiment [3], -2.45 (inactive); in experiment [4] it was 0.956 (inactive); in experiment [5] it was 0.817 (inactive).

As to `COC(=O)[C@@]1(CCC(=O)OC(C)(C)C)N=C(c2ccc(OCCCO)cc2)O[C@H]1c1ccccc1CN=[N+]=[N-]`, the composite z-score in experiment [1] was 1.63 (inactive); with XIP peptide (Xip251-270), 0.512. In addition, the z-score in experiment [2] is -2.27; in experiment [3] it was -1.11 (inactive); in experiment [4], -0.25 (inactive); in experiment [5] it was 0.0025 (inactive).

As for `C[C@H]1NC(=O)C([C@@H](C)OCc2ccccc2)NC(=O)[C@@]23C(=O)N[C@@H](Cc4ccccc4)C2[C@H](C)[C@@]2(C)O[C@H]2C3/C=C/C/C=C\CNC1=O` (some centres not stated), the results for the composite z-score (in experiment [1]; in the experiment with XIP peptide (Xip251-270)) were -0.113 (inactive) and -0.417, respectively. Further, the z-score in experiment [2] is -2.93; in experiment [3], -6.74 (inactive); in experiment [4] it was 0.314 (inactive); in experiment [5], 0.451 (inactive).
